# Experimental data reported in PubChem BioAssay AID652256 (National Center for Advancing Translational Sciences (NCATS), 2013).
# The other results are listed elsewhere or left out. Calls of active or inactive are those of the source.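 How the source made its calls: active means a half-inhibiting concentration could be measured and was below 100 µM; inactive means the rest.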
# Tested on: Thioredoxin reductase 1 (TXNRD1), rat
# Assay: qHTS Assay for Inhibitors of Mammalian Selenoprotein Thioredoxin Reductase 1 (TrxR1): DTNB Assay
# Conditions: purified TrxR1, DTNB reduction, A412
# Text: The selenoprotein thioredoxin reductase (TrxR; EC 1.8.1.9) is a FAD containing homodimeric pyridine nucleotide-disulfide oxidoreductase with many cellular roles. Together with NADPH and its prime substrate thioredoxin (Trx), the enzyme forms the core of the Trx system. The mammalian Trx system exerts a wide spectrum of functions including redox regulation, antioxidant defense, regulation of transcription factors as well as support of cell growth and replication. Many of these functions involve the reduction of Trx, which may subsequently reduce a number of different substrates including ribonucleotide reductase, peroxiredoxins or NFkB. Mammalian TrxR itself also has a broad substrate specificity, reducing both protein and non-protein substrates, including low molecular weight compounds such as dehydroascorbate, lipoic acid, ubiquinone, and juglone. In addition, several drugs in clinical use for anticancer treatment are indeed known to target TrxR1. This orthogonal DTNB assay seeks to further characterize cherry picks. […]
# 15 nM TrxR1 is reduced by 250 microM NADPH in TE buffer [50 mM Tris-HCl (pH 7.5), 2 mM EDTA] in a 96-well microtiter plate. […] During compound incubation, NADPH consumption is followed by the decrease in absorbance at 340 nm using a VersaMax microplate reader (Molecular Devices) to determine substrate potential of the compound. […]
structure (smiles),measurement,value
COc1ccc(-c2nc(CS(=O)CC(=O)N3CCC4(CC3)OCCO4)c(C)o2)cc1 (stereo unspecified),Potency,1460 nM (active)
